Test results as given in PubChem BioAssay (NCI).
Compounds without any hit were thinned out: in the full panel of roughly 79,000, 15% have a hit. Unmarked numbers belong to inactive results. Calls of active or inactive are those of the source. Rule as the data show it: active = growth inhibition above about 70%; inactive = the rest.

Assays:
[1] = NCI Yeast Anticancer Drug Screen. Data for the rad50 strain (AID 155);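 also: 0% = growth of vehicle-only cultures of the same strain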; settings: S. cerevisiae rad50 strain growth inhibition, active compounds read high
Outline: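 Readout: growth inhibition relative to vehicle-treated cultures. Compound exposure was carried out in a genetically defined yeast strain deficient in DNA damage repair.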

[2] = NCI Yeast Anticancer Drug Screen. Data for the mec2-1 strain (AID 157); settings: S. cerevisiae mec2-1 strain, active compounds read high
Outline: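 Growth inhibition is read against vehicle-treated controls after compound exposure of the mec2-1 yeast strain, which is defective in DNA damage repair or cell cycle control.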

[3] = NCI Yeast Anticancer Drug Screen. Data for the sgs1 mgt1 strain (AID 161);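 also: 0% = growth of cultures given vehicle only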; settings: S. cerevisiae sgs1 mgt1 strain, active compounds read high
Outline: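 This yeast growth screen uses a strain with defined DNA-repair lesions; compound-treated growth is compared with vehicle-treated growth.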

[4] = NCI Yeast Anticancer Drug Screen. Data for the cln2 rad14 strain (AID 165);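 also: 0% = growth equal to vehicle treated cultures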; settings: S. cerevisiae cln2 rad14 strain, active compounds read high
Outline: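 Growth inhibition, relative to vehicle-treated controls, is the read-out. The test organism is a yeast strain with defined genetic alterations, cln2 rad14.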

[5] = NCI Yeast Anticancer Drug Screen. Data for the bub3 strain (AID 167); settings: S. cerevisiae bub3 mutant strain, active compounds read high
Outline: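 Readout: yeast growth inhibition, expressed relative to vehicle-only wells. The test organism is a mutant strain from a panel with lesions in DNA repair or checkpoint genes.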

[6] = NCI Yeast Anticancer Drug Screen. Data for the mlh1 rad18 strain (AID 175); settings: S. cerevisiae mlh1 rad18 strain growth inhibition, active compounds read high
Outline: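 Cells of a genetically altered yeast strain, deficient in DNA damage repair, were treated with compound. Their growth was then compared with that of vehicle-treated cultures to give inhibition.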

[7] = at 5.0 µM (retest, dose inferred, filed as 0.5)
[8] = at 50.0 µM (retest, dose inferred, filed as 5.0)

Row | SMILES | growth inhibition [1, 7] [%] | growth inhibition [1, 8] | growth inhibition ([1]; at 50.0 µM) | growth inhibition [2, 7] | growth inhibition [2, 8] | growth inhibition ([2]; at 50.0 µM) | growth inhibition [3, 7] [%] | growth inhibition [3, 8] | growth inhibition ([3]; at 50.0 µM) | growth inhibition [4, 7] [%] | growth inhibition [4, 8] | growth inhibition ([4]; at 50.0 µM) | growth inhibition [5, 7] [%] | growth inhibition [5, 8] | growth inhibition ([5]; at 50.0 µM) | growth inhibition [6, 7] [%] | growth inhibition [6, 8] | growth inhibition ([6]; at 50.0 µM)
1 | N#CC(Cc1ccc(CC(C#N)(c2ccccc2)c2ccccn2)cc1)(c1ccccc1)c1ccccn1 (configuration not stated) | -1 | 3% | 20.9% | -2% | 3% | 34.5% | -4 | -1% | 10.9% | -6 | 1% | 2.75% | -2 | -8% | 35.4% | -2 | 2% | 14.8%
2 | S=C(Nc1ccccc1)N(Cc1ccccc1)c1ccccc1 | -7 | 51% | 62% | 10% | 57% | 28.6% | -7 | 50% | 46.2% | -8 | 8% | 32.5% | 3 | 42% | 65.9% | 4 | 72% (active) | 48.7%
3 | CCCCCCCCCCCCCCNCCC(=O)O | -8 | 99% (active) | 99.1% (active) | 23% | 100% (active) | 99.5% (active) | 2 | 98% (active) | 99.1% (active) | -8 | 99% (active) | 99.2% (active) | -6 | 99% (active) | 99.3% (active) | -13 | 99% (active) | 99.3% (active)
4 | COc1ccc(N=C2C(=S)N(c3ccc(OC)cc3)/C(=N/S(=O)(=O)c3ccccc3)N2c2ccccc2)cc1 | 10 | 18% | 8.6% | 9% | 23% | -4.1% | -23 | 0% | 5.7% | -11 | 3% | 11.2% | -13 | 11% | 1.65% | 14 | 16% | 14%
5 | CCc1c(-c2ccccc2)c(CN2CCCCC2)c2ccccn12 | 6 | 3% | -1.4% | 13% | 13% | -4.85% | 0 | 37% | 88.2% (active) | -6 | 26% | -20% | -4 | 26% | -5.5% | -12 | 5% | 21.9%
6 | CC1=C(c2ccccc2)C(=O)OC1=O | 5 | 11% | 52.5% | 2% | 0% | 2.7% | 4 | 6% | -4.65% | 0 | 3% | -28.4% | -2 | 3% | 3.7% | 13 | 14% | -10.4%
7 | CCOC(=O)c1ccc(N=Cc2cc(Cl)cc(Cl)c2O)cc1 | 67 | 99% (active) | 86.7% (active) | 72% (active) | 100% (active) | 88.5% (active) | 28 | 84% (active) | 91% (active) | 37 | 85% (active) | 78.9% (active) | 62 | 96% (active) | 87.2% (active) | 52 | 100% (active) | 84.5% (active)
8 | O=C(c1ccc(Cl)cc1)c1ccc([N+](=O)[O-])cc1 | 13 | -4% | 5.35% | -4% | 1% | -16.4% | 4 | -14% | 4.6% | -3 | 1% | -2.2% | 3 | 31% | 74.5% (active) | -3 | 7% | 8.05%
9 | N/C(=N\OC(=O)Nc1ccccc1)c1ccccc1 | 7 | 51% | 42.1% | 8% | 40% | 33% | 13 | 70% (active) | 68% | 2 | 38% | 32.2% | -3 | 24% | 11.7% | 4 | 76% (active) | 58.6%
